# An excerpt weighted towards active compounds, which were near 21% of everything screened.
# Pf growth 96h = P. falciparum growth inhibition at 96 hour, primary screen for plastid delayed-death inhibitors; P. falciparum luciferase reporter growth, 96 h; Potency, µM (highest dose often 28.7 µM), inactives show top-dose activity change, negative = inhibition, hits mostly inhibitors; 320,000 tested, 6.9% active; AID 504834; also: potency is read from the fitted curve at half-maximal effect; % is scaled to controls: 0 for no effect and ±100 for the full control effect
#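 Cell-based qHTS: luciferase-tagged P. falciparum in erythrocytes (2% hematocrit, 0.05% parasitemia final) incubated with compounds for 96 hours, 37 C, 5% CO2; luciferase detection reagent then added and luminescence measured.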
# NS1 inh = blocks influenza NS1 protein function; Potency, µM (titrated, usually from 46.1 µM), for inactives: at the highest dose activity, positive = more growth; 270,000 tested, 0.4% active; AID 2326; calls by dose curve; also: potency is read from the fitted curve at half-maximal effect; actives are rising curves; nearly all actives have a fitted effect of over 50% in size
#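 In this qHTS, NS1 from influenza A is expressed in budding yeast, where it slows growth. Cells are switched from glucose to 2% galactose medium (pH 6.0, -URA), treated with compound, and growth recovery is read at OD600.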
# CHX counter = counter-screen for Shiga toxin inhibitors: cycloheximide protein synthesis inhibition; cell reporter, cycloheximide protein synthesis inhibition counterscreen; max response, %; 300,000 tested, 12% active; AID 2314; in the data active = max response mostly above about 13%, no sharp cut-off; inactive = mostly below about 14%; also: read at 38.3 µM for the half of the compounds with a filed dose; 0% is about no effect
# Shiga toxin inh = inhibitors of Shiga toxin in Vero cells | Vero cells, Shiga toxin protein synthesis inhibition reporter | 290,000 tested, 9.2% active | AID 2315 | inhibition, % at 38.7 µM; in the data active = inhibition mostly above about 28%, no sharp cut-off; inactive = mostly below about 43%; also: 0% is about no effect
# Pf growth 48h = inhibits P. falciparum growth in the first generation, 48 h; P. falciparum luciferase growth in erythrocytes, 48 h; AID 504832; Potency, µM (top dose mostly 28.7 µM), without a hit: top-dose activity change, negative = inhibition, usual class: inhibitors; 310,000 tested, 5.9% active; also: potency is read from the fitted curve at half-maximal effect; % is scaled to controls: 0 for no effect and ±100 for the full control effect
#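 First compound was added to culture medium, then infected red cells at 0.1% parasitemia and 2% hematocrit (final). After incubation at 37 C under 5% CO2, luciferase detection reagent was dispensed and light output recorded.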
# * hit, by the source's call; i = inactive; u = inconclusive; x = not tested or not shown; + = active, no number; [ ] = another dose, or the depositor's remark. Unless noted, calls follow the shape of the dose curve; as a rule, active = well fitted inhibition curve with a large enough effect; inconclusive = small, poorly fitted or top-dose-only effect, or another doubt; inactive = no such curve, though single readings can be large or run the other way.
SMILES,Pf growth 96h,NS1 inh,CHX counter,Shiga toxin inh,Pf growth 48h
COc1ccc2c(c1)nc(SCC(=O)C(C)(C)C)n2C,149%,-8%,10,8,32%
Cc1cccc(C(=O)N[C@H](C(=O)Nc2nc3ccccc3[nH]2)C(C)C)c1,u,x,11,9,u
O=C(Nc1nnc(-c2ccc3c(c2)CCCC3)o1)c1c(F)cccc1F,189%,x,26,76*,115%
COc1cc(SC)ccc1C(=O)OCC(=O)NCCC1=CCCCC1,4%,x,x,x,0%
Cc1cc2oc(=O)cc(CN3CCN(Cc4ccccc4)CC3)c2cc1O,u,5%,13,-4,9.3µM*
COc1ccc(NC(=O)Cn2cc(C(C)=O)c3ccccc32)cc1,u,-8%,0,x,-59%
COc1cc2c(cc1OC)CN(C(=O)c1cc(C3CC3)nn1-c1ccccc1)CC2,5.9µM*,x,x,x,u
CN(C)C(CNC(=O)/C=C/c1cccc(Cl)c1)c1ccccc1 (configuration not stated),u,x,4,7,-26%
COc1cc2c(cc1OC)CN(C(=O)c1ccc([N+](=O)[O-])o1)CC2,4.1µM*,-88%,-3,7,u
CC1=C/C(=N\NC(=S)NCCc2ccccc2)CC(C)(C)C1,-31%[5.75 µM],-5%,23*,82*,24%
Cc1ccc(S(=O)(=O)N2CCOCC(=O)NCCOCCNC(=O)COCC2)cc1,x,-7%,-5,13,x
Cc1cc(-c2nnc(CSc3nnc(NC(=O)c4ccc(C(C)(C)C)cc4)s3)o2)ccc1[N+](=O)[O-],91%,0%,23,25,53%
CCCCn1c(-c2ccc(C(C)(C)C)cc2)nc2cc3[nH]c(=O)c(C(C)C)nc3cc21,4.7µM*,30%,-2,-5,u
CN(CCc1ccccc1)C(=O)c1cc(COc2ccc(F)cc2Cl)on1,u,-12%,43*,74*,9%
CCc1cc(C(c2ccc(F)cc2)N2CCOCC2)c(NC(=O)c2ccccc2)s1 (configuration not stated),72%,-19%,16,21,u
CCC(CC)NC(=O)c1cccc(Oc2ccccc2)c1,-22%,x,19,31*,-24%
COCc1ccc(CN2CCC(C(=O)Nc3cccc(-c4cccc(Cl)c4)c3)CC2)o1,u,-13%,-3,-28,13µM*
CCCCn1nc2cc(C(=O)NCC34CC5CC(CC(C5)C3)C4)ccc2c1OC,15µM*,1%,16,-24,u
COc1cc(NC(=O)CSc2nc(C)c(C)c(C)n2)cc(OC)c1,-21%,x,1,-7,2%
Cc1ccc(C)c(NC(=O)c2cc3ccccc3o2)c1,u,-25%,51*,75*,134%
Cc1ccc(CN(C)S(=O)(=O)c2c(C)noc2/C=C/N(C)C)cc1,20%,4%,-3,2,18%
Cc1ccc(OCc2nnc(SCC(=O)c3cccs3)n2-c2ccccc2)cc1C,u,7%,31*,73*,-7%
Cc1ccc(C(=O)NC2CCN(CC(=O)NCc3cccs3)CC2)cc1,u,x,6,-10,-10%
COc1ccc(S(=O)(=O)CCC(=O)NCCc2cccc(C)c2)cc1,u,2%,-5,-9,x
COC(=O)CNC(=S)NC(=O)c1ccc(C(C)(C)C)cc1,u,5%,32*,78*,28%
SMILES,Pf growth 96h,NS1 inh,CHX counter,Shiga toxin inh,Pf growth 48h
COCC(=O)N(Cc1cc2ccc(C)cc2[nH]c1=O)c1ccc(OC)cc1,2%,5%,-5,-7,-3%
Cc1ccc(SCC(=O)NC2CC3CCC(C2)N3C)cc1 (configuration not stated),-24%,8%,10,3,2%
Cc1ccc(C(=O)N2c3ccccc3CC2C)o1 (configuration not stated),3.7µM*,-8%,39*,92*,85%
COc1ccc(CCNC(=O)C/C(C)=N/NC(=O)C(c2ccccc2)c2ccccc2)cc1OC,u,-6%,2,-16,-3%
O=C(Nc1ccc2c(c1)OCCO2)NC12CC3CC(CC(C3)C1)C2,25%,-36%,49*,108*,129%
CN(c1cccc(NC(=O)CN(c2cccc(Cl)c2)S(=O)(=O)c2ccccc2)c1)S(C)(=O)=O,u,9%,9,-7,u
Cc1ccc(/C=c2/sc3n(c2=O)CCCN=3)o1,218%,-12%,35*,60*,221%
CCOc1ccc(S(=O)(=O)N/N=C(\C)c2ccc(OC)cc2OC)cc1,27%,x,5,-12,22%
O=C(OCCN1CCOCC1)c1ccc2c(c1)OCCO2,160%,5%,53*,75*,84%
CCOc1cc(N2CCOCC2)c(OCC)cc1NCC(=O)N1CCN(Cc2ccccc2)CC1,5.9µM*,-3%,7,-15,u
CSc1nc(Oc2ccc3ccccc3c2)c2ccccc2n1,u,22%,3,21,10µM*
CC(OC(=O)/C(C#N)=C/c1ccc(N(C)C)cc1)C(=O)N(C)Cc1ccccc1 (configuration not stated),u,2%,1,-21,u
CCN1CCN(c2ccc(S(=O)(=O)N3CCOCC3)cc2NC(=O)CCOc2ccccc2)CC1,u,-7%,-3,-8,-18%
Cc1ccc([N+](=O)[O-])c(C(=O)N/N=C/c2cccs2)c1,u,-11%,22*,48,u
CCc1ccc(Nc2nc(N)nc(CSc3nc4ccccc4s3)n2)cc1,10%,-7%,29,49*,35%
Cn1cc(Cl)c(C(=O)OCC(=O)Nc2nc(-c3ccc(Br)cc3)cs2)n1,301%,0%,22*,65*,162%
Cc1c(NC(=O)OCCSc2nc(N(C)C)nc(N(C)C)n2)sc(=S)n1C,0%,-9%,11,4,-19%
COC(=O)c1[nH]c2ccc(Br)cc2c1NC(=O)CN1CCN(C2CCCCC2)CC1,2.6µM*,-6%,-9,-28,u
Cc1nc2nc(SCC(=O)c3cccc([N+](=O)[O-])c3)[nH]c2cc1Br,12µM*,u,31*,30*,u
CCN(CC)S(=O)(=O)c1ccc(C)c(NC(=O)COC(=O)CN2C(=O)NC(C)(C)C2=O)c1,14%,x,x,x,-7%
CC(=O)c1ccc(OC(C)c2nc3ccccc3s2)cc1 (configuration not stated),-17%,-47%,30*,75*,59%
O=C(C1CC1)N1CCN(c2ccnc3cc(Cl)ccc23)CC1,7.4µM*,x,-3,4,-13%
CC(C)c1ccc2oc(-c3cc(N)ccc3O)nc2c1,i,-84%,12,3,i
O=C(Nc1cnc2sc3c(n2c1=O)CCCC3)c1ccc(F)cc1,76%,-36%,25*,44*,40%

# High-throughput results from PubChem.
